Source: ChEMBL document CHEMBL1961873, “Compounds: GSK PKIS; Assays: Nanosyn kinase panel” (2012)

What was measured:
[1] = target: Dual specificity protein kinase CLK3 (Homo sapiens) (UniProt P49761); conditions: at 1 µM;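 also: each value is the mean inhibition of CLK3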
[2] = target: Dual specificity tyrosine-phosphorylation-regulated kinase 1A (Homo sapiens) (UniProt Q13627); conditions: at 0.1 µM
[3] = target: Dual specificity tyrosine-phosphorylation-regulated kinase 1A (Homo sapiens) (UniProt Q13627); conditions: at 1 µM
[4] = target: Dual specificity tyrosine-phosphorylation-regulated kinase 1B (Homo sapiens) (UniProt Q9Y463); conditions: at 0.1 µM
[5] = target: Dual specificity tyrosine-phosphorylation-regulated kinase 1B (Homo sapiens) (UniProt Q9Y463); conditions: at 1 µM
[6] = target: T1, Dual specificity tyrosine-phosphorylation-regulated kinase 2 (Homo sapiens) (UniProt Q92630); conditions: at 0.1 µM
T1 sequence (whole entry): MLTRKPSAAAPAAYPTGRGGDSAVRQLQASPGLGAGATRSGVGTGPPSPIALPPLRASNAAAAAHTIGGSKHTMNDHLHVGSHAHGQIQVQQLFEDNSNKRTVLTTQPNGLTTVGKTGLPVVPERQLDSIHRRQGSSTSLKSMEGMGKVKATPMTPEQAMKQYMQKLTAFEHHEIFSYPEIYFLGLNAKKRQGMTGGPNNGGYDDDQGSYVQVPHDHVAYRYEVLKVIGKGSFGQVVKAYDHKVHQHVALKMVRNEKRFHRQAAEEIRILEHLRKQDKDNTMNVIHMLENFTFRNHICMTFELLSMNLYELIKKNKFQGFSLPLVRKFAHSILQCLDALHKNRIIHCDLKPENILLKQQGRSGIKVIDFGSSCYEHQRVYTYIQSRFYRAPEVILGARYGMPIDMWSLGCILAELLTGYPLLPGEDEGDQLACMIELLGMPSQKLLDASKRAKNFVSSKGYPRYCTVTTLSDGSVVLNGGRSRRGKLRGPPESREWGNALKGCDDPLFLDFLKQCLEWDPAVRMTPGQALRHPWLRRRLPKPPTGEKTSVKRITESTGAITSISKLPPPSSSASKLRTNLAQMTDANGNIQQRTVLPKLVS

[7] = target: T1, Dual specificity tyrosine-phosphorylation-regulated kinase 2 (Homo sapiens); conditions: at 1 µM
[8] = target: Glycogen synthase kinase-3 alpha (Homo sapiens) (UniProt P49840); conditions: at 0.1 µM
[9] = target: Glycogen synthase kinase-3 alpha (Homo sapiens) (UniProt P49840); conditions: at 1 µM
[10] = target: Glycogen synthase kinase-3 beta (Homo sapiens) (UniProt P49841); conditions: at 0.1 µM
[11] = target: Glycogen synthase kinase-3 beta (Homo sapiens) (UniProt P49841); conditions: at 1 µM
[12] = target: Homeodomain-interacting protein kinase 1 (Homo sapiens) (UniProt Q86Z02); conditions: at 0.1 µM
[13] = target: Homeodomain-interacting protein kinase 1 (Homo sapiens) (UniProt Q86Z02); conditions: at 1 µM
[14] = target: T2, Homeodomain-interacting protein kinase 4 (Homo sapiens) (UniProt Q8NE63); conditions: at 0.1 µM
T2 sequence (whole entry): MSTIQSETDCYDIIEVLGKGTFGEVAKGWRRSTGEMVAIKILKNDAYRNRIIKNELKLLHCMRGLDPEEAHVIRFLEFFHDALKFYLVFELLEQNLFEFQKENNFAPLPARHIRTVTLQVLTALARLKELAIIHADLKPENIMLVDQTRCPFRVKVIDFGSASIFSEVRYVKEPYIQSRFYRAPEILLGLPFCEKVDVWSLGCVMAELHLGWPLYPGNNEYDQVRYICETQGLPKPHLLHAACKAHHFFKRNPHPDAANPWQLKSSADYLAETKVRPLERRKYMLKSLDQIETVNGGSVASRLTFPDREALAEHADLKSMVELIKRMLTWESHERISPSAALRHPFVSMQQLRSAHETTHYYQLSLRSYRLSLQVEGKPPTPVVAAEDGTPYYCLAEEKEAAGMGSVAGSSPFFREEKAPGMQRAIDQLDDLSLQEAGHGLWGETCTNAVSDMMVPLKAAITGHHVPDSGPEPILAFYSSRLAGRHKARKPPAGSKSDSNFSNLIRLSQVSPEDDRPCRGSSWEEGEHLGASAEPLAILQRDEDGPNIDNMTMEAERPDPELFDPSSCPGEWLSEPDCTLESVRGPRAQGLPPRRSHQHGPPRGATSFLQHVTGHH

[15] = target: T2, Homeodomain-interacting protein kinase 4 (Homo sapiens); conditions: at 1 µM
[16] = target: Mitogen-activated protein kinase 9 (Homo sapiens) (UniProt P45984); conditions: at 0.1 µM
[17] = target: Mitogen-activated protein kinase 9 (Homo sapiens) (UniProt P45984); conditions: at 1 µM
[18] = target: Mitogen-activated protein kinase 1 (Homo sapiens) (UniProt P28482); conditions: at 0.1 µM
[19] = target: Mitogen-activated protein kinase 1 (Homo sapiens) (UniProt P28482); conditions: at 1 µM
[20] = target: Mitogen-activated protein kinase 3 (Homo sapiens) (UniProt P27361); conditions: at 0.1 µM;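 also: each value is a mean inhibition figure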
Mitogen-activated protein kinase 3 (Homo sapiens), sequence (P27361 whole entry): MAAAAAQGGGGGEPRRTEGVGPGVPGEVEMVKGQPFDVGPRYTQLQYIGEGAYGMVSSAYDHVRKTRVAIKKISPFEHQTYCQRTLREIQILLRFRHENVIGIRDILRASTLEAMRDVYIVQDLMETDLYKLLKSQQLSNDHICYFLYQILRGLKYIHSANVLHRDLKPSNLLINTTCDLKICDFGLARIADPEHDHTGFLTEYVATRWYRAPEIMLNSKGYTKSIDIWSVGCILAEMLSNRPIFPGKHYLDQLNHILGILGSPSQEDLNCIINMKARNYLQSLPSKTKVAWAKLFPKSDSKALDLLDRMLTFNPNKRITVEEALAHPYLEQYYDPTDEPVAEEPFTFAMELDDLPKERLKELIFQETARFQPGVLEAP

Dual specificity tyrosine-phosphorylation-regulated kinase 1B (Homo sapiens), sequence (Q9Y463 whole entry, looked up): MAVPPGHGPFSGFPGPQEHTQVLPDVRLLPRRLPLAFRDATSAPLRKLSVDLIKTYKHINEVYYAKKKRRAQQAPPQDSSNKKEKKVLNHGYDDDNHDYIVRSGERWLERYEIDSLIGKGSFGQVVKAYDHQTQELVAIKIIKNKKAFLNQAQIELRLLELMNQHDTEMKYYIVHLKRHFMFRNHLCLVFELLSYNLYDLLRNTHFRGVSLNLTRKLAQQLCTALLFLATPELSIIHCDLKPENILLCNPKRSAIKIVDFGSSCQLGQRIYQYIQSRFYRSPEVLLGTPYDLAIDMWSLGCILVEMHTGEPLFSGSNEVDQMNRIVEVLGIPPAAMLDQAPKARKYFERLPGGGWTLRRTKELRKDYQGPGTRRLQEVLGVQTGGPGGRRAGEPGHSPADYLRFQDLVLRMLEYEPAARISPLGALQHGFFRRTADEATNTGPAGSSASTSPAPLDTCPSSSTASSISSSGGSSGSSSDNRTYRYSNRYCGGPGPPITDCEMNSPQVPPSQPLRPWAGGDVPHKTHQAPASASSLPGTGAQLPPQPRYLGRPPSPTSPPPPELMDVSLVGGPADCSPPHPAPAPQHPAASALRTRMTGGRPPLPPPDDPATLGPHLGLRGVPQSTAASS
Mitogen-activated protein kinase 1 (Homo sapiens), sequence (P28482 whole entry): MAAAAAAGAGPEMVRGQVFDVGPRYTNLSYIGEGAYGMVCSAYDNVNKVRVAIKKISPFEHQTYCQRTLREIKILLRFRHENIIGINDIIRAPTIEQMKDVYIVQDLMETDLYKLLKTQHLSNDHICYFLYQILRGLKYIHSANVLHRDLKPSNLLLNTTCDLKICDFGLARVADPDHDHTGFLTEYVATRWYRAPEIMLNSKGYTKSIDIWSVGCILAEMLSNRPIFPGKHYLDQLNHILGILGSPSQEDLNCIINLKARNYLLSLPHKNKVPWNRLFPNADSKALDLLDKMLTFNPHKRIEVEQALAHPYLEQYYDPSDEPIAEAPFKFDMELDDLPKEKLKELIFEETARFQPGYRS
Dual specificity protein kinase CLK3 (Homo sapiens), sequence (P49761 whole entry, looked up): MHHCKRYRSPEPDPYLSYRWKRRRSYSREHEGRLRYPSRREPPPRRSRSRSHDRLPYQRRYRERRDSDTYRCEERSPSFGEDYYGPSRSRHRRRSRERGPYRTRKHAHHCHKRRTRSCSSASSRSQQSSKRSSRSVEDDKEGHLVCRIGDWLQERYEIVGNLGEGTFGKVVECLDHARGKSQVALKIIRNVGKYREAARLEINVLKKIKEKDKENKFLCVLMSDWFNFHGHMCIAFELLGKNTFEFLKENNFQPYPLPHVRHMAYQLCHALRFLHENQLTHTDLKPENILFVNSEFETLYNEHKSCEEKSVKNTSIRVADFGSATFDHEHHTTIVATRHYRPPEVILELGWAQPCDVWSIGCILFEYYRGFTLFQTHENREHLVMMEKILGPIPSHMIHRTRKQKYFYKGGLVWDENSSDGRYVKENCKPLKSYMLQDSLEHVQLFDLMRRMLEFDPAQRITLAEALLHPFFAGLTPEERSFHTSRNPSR
Mitogen-activated protein kinase 9 (Homo sapiens), sequence (P45984 whole entry, looked up): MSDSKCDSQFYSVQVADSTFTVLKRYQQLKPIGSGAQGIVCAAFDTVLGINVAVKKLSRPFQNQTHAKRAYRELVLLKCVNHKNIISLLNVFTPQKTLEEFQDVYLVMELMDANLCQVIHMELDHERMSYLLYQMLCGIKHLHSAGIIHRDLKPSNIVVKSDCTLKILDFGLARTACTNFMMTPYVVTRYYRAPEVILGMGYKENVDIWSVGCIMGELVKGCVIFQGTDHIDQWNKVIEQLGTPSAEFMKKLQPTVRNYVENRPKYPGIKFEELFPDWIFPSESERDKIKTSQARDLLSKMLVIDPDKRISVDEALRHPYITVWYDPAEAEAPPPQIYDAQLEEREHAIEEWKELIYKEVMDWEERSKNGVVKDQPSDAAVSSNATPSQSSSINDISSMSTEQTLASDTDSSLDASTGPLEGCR
Glycogen synthase kinase-3 beta (Homo sapiens), sequence (P49841 whole entry, looked up): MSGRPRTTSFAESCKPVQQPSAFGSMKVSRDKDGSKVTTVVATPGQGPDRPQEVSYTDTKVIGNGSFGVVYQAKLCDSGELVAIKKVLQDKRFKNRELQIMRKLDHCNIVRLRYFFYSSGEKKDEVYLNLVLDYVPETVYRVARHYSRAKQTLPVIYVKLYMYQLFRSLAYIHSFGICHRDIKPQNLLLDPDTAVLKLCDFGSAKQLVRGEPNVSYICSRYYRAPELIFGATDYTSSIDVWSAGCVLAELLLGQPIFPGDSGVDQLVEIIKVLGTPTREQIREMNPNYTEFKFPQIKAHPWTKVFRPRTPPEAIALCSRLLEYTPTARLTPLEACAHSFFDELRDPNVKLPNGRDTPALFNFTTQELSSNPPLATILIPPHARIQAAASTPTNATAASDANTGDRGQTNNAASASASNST
Glycogen synthase kinase-3 alpha (Homo sapiens), sequence (P49840 2-483 limits assumed): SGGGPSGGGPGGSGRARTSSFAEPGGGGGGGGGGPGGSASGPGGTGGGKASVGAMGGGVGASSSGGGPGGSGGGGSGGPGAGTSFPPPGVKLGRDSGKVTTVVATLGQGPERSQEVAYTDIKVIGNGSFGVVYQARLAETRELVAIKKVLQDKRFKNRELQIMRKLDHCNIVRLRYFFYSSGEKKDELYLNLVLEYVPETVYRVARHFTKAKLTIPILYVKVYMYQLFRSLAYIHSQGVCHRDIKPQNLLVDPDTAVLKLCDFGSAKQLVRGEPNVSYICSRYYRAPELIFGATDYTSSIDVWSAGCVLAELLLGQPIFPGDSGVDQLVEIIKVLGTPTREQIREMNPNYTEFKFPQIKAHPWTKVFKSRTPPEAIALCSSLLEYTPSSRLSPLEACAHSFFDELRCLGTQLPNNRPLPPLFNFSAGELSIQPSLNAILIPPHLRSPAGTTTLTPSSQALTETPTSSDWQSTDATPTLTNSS
Homeodomain-interacting protein kinase 1 (Homo sapiens), sequence (Q86Z02 whole entry, looked up): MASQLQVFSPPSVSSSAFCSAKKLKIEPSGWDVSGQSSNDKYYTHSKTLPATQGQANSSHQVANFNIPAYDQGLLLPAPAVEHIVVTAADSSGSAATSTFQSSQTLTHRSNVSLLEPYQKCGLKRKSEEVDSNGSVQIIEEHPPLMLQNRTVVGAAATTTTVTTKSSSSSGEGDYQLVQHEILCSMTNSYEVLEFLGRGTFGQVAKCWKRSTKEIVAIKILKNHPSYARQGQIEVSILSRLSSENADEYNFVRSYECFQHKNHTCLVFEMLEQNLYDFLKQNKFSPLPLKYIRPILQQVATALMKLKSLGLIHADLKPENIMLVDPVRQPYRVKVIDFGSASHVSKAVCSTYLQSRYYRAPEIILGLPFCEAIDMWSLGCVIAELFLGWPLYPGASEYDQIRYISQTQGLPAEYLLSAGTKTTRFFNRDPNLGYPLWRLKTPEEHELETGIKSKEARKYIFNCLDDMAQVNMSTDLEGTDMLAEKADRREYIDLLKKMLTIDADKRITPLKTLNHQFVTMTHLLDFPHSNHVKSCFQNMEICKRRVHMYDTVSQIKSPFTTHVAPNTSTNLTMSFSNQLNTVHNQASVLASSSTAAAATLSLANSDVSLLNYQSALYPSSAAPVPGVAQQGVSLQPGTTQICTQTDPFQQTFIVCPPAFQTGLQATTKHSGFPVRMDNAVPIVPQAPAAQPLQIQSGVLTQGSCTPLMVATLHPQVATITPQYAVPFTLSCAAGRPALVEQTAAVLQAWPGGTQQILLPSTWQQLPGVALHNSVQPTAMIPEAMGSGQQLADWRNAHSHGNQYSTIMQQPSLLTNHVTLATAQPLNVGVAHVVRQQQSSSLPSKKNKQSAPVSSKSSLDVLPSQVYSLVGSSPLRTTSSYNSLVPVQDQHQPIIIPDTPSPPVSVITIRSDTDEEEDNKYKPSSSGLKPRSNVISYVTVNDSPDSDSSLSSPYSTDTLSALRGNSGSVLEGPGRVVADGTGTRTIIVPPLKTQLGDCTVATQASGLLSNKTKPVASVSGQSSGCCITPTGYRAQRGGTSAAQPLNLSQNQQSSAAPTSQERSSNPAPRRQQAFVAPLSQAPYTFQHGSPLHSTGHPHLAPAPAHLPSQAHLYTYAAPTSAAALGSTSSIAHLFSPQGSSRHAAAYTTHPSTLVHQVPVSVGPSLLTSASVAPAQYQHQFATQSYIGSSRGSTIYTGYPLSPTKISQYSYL

Compound | inhibition [1] | inhibition [2] | inhibition [3] | inhibition [4] | inhibition [5] | inhibition [6] | inhibition [7] | inhibition [8] | inhibition [9] | inhibition [10] | inhibition [11] | inhibition [12] | inhibition [13] | inhibition [14] | inhibition [15] | inhibition [16] | inhibition [17] | inhibition [18] | inhibition [19] | inhibition [20]
CC(C)c1ccc(Nc2nccc(-c3cnn4ncccc34)n2)cc1 | 14% | 40.6% | 81.2% | 43.4% | 82.1% | 2.73% | 14% | 35.6% | 76% | 31.3% | 75.4% | 57.9% | 87.8% | 11.2% | 50.6% | 5.25% | 27% | 3.14% | 9.29% | 0.92%
Nc1ccc(C#Cc2cncnc2Nc2ccc(OCc3cccc(F)c3)c(Cl)c2)cc1 | 0.7% | 3.22% | 2.99% | 0.49% | 2.12% | 1.74% | 0.41% | 2.01% | 1.4% | 1.95% | 0.21% | -0.22% | 0.93% | 0.09% | 0.28% | 1.88% | 1.2% | 4.25% | 3.67% | 3.61%
NS(=O)(=O)c1ccc(N/N=C2\C(=O)Nc3ccc(Cl)cc32)cc1 | 1.92% | 1.08% | 6.73% | 0.19% | 3.96% | 2.3% | 3.44% | 17.3% | 61.2% | 13.5% | 54.1% | 2.46% | 10.2% | 2.99% | 7.64% | 3.27% | 4.35% | 6.29% | 4.79% | 4.87%
Oc1cccc(-c2nc(-c3ccccc3)[nH]c2-c2ccncc2)c1 | 2.52% | 2.29% | 8.77% | 1.25% | 7.99% | 2.63% | 5.4% | 5.29% | 14.8% | 5.61% | 18.9% | 1.65% | 4.29% | 10.7% | 44.9% | 2.02% | 10.7% | 5.56% | 5.82% | 3.48%
Cc1ccc(C(=O)NC2CC2)cc1-c1ccc2[nH]ncc2c1 | 0.04% | -1.4% | 2.6% | 1.19% | 3.29% | -3.32% | -3.69% | -1.07% | 1.83% | -0.96% | 1.14% | -4.85% | 0.04% | 0.67% | 5.11% | -0.5% | -1.51% | -3.82% | -5.22% | -2.68%
COc1cc(Nc2nccc(-c3cnn4ncccc34)n2)cc(OC)c1 | 77.3% | 85% | 91.2% | 87.4% | 92.4% | 5.46% | 30.2% | 49.7% | 86.8% | 60.2% | 89.9% | 86.8% | 93.7% | 30.6% | 76.3% | 10.4% | 48.1% | 2.31% | 19.7% | 2.46%
